In PubChem BioAssay AID2069 (Sanford-Burnham Center for Chemical Genomics, 2009):
In all, about 1,200 compounds went through this assay and about 210 (18%) were called active. The list is a sample of the results. Unmarked numbers belong to inactive results. No stated cut-off is given here; in the data, active means inhibition above about 30%; inactive means the rest.

test: fluorescence readout artefact check – biochemical, HTRF, uHTS, artefact control for SUMOylation inhibitor project, confirmation (AID 2069); conditions: HTRF interference counterscreen, at 35 µM, stronger effect = higher value

| Compound | inhibition |
| --- | --- |
| Cc1cccc(C)c1OCC(=O)N=Nc1c(O)[nH]c2ccc(Br)cc12 | -1.15% |
| CCCCn1c(=O)[nH]c2nc3cc(N)ccc3nc2c1=O | 43.9% (active) |
| O=C(O)c1cccc(N2C(=O)/C(=C/c3ccc(SCc4ccc(Cl)cc4)o3)SC2=S)c1 | 14.9% |
| NC(=O)N/N=C/c1ccc2cccc(OCc3ccccc3)c2n1 | 68.3% (active) |
| COc1ccc(-n2c3nc4ccccc4nc3c3c(=N)oc(C)nc32)cc1 | -1.2% |
| O=C(Nc1nnc(-c2ccccc2)o1)c1nc2ccccc2s1 | 11.1% |
| COc1ccc(N=C2NC(=O)/C(=C\c3ccco3)S2)cc1 | 4.75% |
| O=[N+]([O-])c1cccc(S(=O)(=O)Nc2nc3ccccc3nc2Nc2cccc(S(=O)(=O)N3CCCCC3)c2)c1 | -17.1% |
| COC(=O)c1cccc(-c2ccc(C(c3c(C)[nH][nH]c3=O)c3c(C)[nH][nH]c3=O)o2)c1 | -4.3% |
| Cc1ccc(-c2nc3ccccc3o2)cc1NC(=O)c1ccc2c(c1)OCO2 | 16.6% |
| O=[N+]([O-])c1ccc(C2Nc3cccc4cccc(c34)N2)cc1 | -5.1% |
| O=C(O)c1cc2cccc(S(=O)(=O)N3CCOCC3)c2cc1O | 49.6% (active) |
| CCN(C(=S)Nc1cc(S(=O)(=O)N2CCOCC2)ccc1Cl)c1cccc2ccccc12 | -26.1% |
| COc1ccc(Cn2c(C)c(C)c(C#N)c2NC(=O)Nc2ccc(F)cc2)cc1 | 1.75% |
| COc1ccc(Br)cc1CNc1ccc(O)cc1 | -15.2% |
| O=C(N=Nc1c(O)n(Cc2ccccc2)c2ccccc12)c1cc2ccccc2cc1O | 10.8% |
| CCCCCC(=O)Nc1ccc(-c2cn3cccnc3n2)cc1 | 49.3% (active) |
| Cc1nnc(N/N=C\c2ccc(-c3ccccc3[N+](=O)[O-])o2)n1N | 16% |
| Cc1cc(OC(C(=O)O)c2ccccc2)c2c(C)c(Cc3ccccc3)c(=O)oc2c1 (configuration not stated) | 21.4% |
| S=C(Nc1ccc(Cl)cc1)Nc1cccc2cnccc12 | 1.3% |
| O=[N+]([O-])c1cc(CN2CCN(c3cccc(C(F)(F)F)c3)CC2)c2cccnc2c1O | -18.5% |
| O=c1c2ccccc2nc(/C=C/c2cccnc2)n1Cc1ccccc1 | 30.9% (active) |
| COCCNC(=S)Nc1cccc2cnccc12 | 4.9% |
| O=C1/C(=N\S(=O)(=O)c2cccs2)C([n+]2cccc(Cc3ccccc3)c2)=C([O-])c2ccccc21 | 22% |
| CC1(OC(=O)c2cccs2)C(=O)C=C2C=C3CCCN3C=C2C1=O (configuration not stated) | 7.4% |

| Compound | inhibition |
| --- | --- |
| CC1=NN(c2ccc(C)cc2C)C(=O)C1C(c1cccc(O)c1)C1C(=O)N(c2ccc(C)cc2C)N=C1C (configuration not stated) | -2.1% |
| NC(=O)c1sc2nc(-c3ccco3)ccc2c1N | 41.8% (active) |
| Cc1oc2c(c(C)cc3oc(=O)c(CC(=O)NCC(=O)NCC(=O)O)c(C)c32)c1C | 52.3% (active) |
| CC1=NOC(=O)/C1=C\c1ccc(-c2cc(Cl)ccc2Cl)o1 | 11% |
| Cc1ccc(-n2nc3ccc(N)cc3n2)c(C)c1 | 59.3% (active) |
| O=C(O)c1ccc(N2N=C(c3ccccc3)CC2c2ccccc2)cc1 (configuration not stated) | 60.1% (active) |
| O=C(CC1Nc2cccc3cccc(c23)NC1=O)Nc1ccccc1 (configuration not stated) | -22.9% |
| C=CCNc1nc(NCc2ccccc2)c(C#N)c2c1CN(C)CC2 | 18.9% |
| Cc1c(C(=O)c2ccc(Cl)cc2[N+](=O)[O-])c2ccccn2c1CCC#N | 2.8% |
| COc1ccc(OC)c2c1C(=O)c1ccccc1C2=O | 42.9% (active) |
| Cc1cc(C)c(S(=O)(=O)NCC23C=CC(O2)C2C(=O)N(c4ccccc4)C(=O)C23)c(C)c1 (configuration not stated) | -17.5% |
| COc1cccc(/C=N/NC(=O)C(=O)N/N=C/c2cccc(OC)c2O)c1O | 48% (active) |
| CC1CCCCC1NC(=O)c1cc2c(=O)n3ccccc3nc2n1C (configuration not stated) | 57.8% (active) |
| O=[N+]([O-])c1ccccc1/C=C/C=N/n1c(-c2cc(-c3ccccc3)n[nH]2)n[nH]c1=S | -4% |
| CCOc1ccc(C=Nc2cccc3ncccc23)cc1 | -2.35% |
| Cc1ccc(/C=c2\sc3nc(-c4ccco4)nn3c2=O)o1 | -1.1% |
| O=C(O)c1cccc(Cn2c(Cl)c(/C=N/NC(=O)c3cc4ccccc4cc3O)sc2=O)c1 | -2% |
| NC(=O)CC(NC(=O)Cc1ccc(Br)cc1)c1ccc(NCCc2ccccc2F)c([N+](=O)[O-])c1 (configuration not stated) | 5.95% |
| O=C(/C=C/c1ccco1)NC(=S)Nc1cc(-c2nc3ccccc3s2)ccc1Cl | 3.15% |
| Cn1c(-c2ccc(C=O)s2)nc2c3ccccc3c3ccccc3c21 | 22.3% |
| N#Cc1c(-c2cccc(Br)c2)cc(-c2ccco2)[nH]c1=O | 31.6% (active) |
| Cc1cc2c(NC(=O)Nc3ccccc3)cccc2nn1 | -6.1% |
| COCCCn1c(C(=O)N2CC(C)OC(C)C2)cc2c(=O)n3ccccc3nc21 (configuration not stated) | 46.4% (active) |
| O=C(Nc1cccc2nsnc12)c1ccc(-c2ccc(Br)cc2)o1 | 22.6% |
| CC(C)N1C(=O)CC(Nc2cccc3cccc(N)c23)C1=O (configuration not stated) | -13.8% |

| Compound | inhibition |
| --- | --- |
| CCN(Cc1cc(=O)n2ccsc2n1)c1cccc2ccccc12 | 1.45% |
| O=C(Nc1ccc2nc(-c3ccco3)c(-c3ccco3)nc2c1)N1CCN(c2ccccn2)CC1 | 12.2% |
| CCc1ccc(NC(=S)Nc2cccc3cnccc23)cc1 | 3.45% |
| Cc1cccc(S(=O)(=O)C(C#N)c2nc3ccccc3nc2N2CC(C)OC(C)C2)c1 (configuration not stated) | 9.45% |
| CC(=O)Nc1ccc(NC(=O)Cn2c(-c3ccc(F)cc3)cnc2SCC(=O)Nc2c(C)cccc2C)cc1 | -6.5% |
| O=C(N/N=C/c1ccc(-c2cccc([N+](=O)[O-])c2)o1)c1ccccc1O | 2.3% |
| O=C(Nc1ccccc1)c1ccc2nc(-c3ccco3)c(-c3ccco3)nc2c1 | 22.8% |
| Cc1cc2oc(C(=O)Nc3ccc(S(=O)(=O)Nc4nccs4)cc3)cc(=O)c2cc1Cl | -9.2% |
| Cc1occc1C(=O)N1CCN(c2ccccc2)CC1 | 0.55% |
| COc1ccc(/C=C2/SC(=S)N(c3ccc(S(=O)(=O)Nc4nccs4)cc3)C2=O)cc1 | -18% |
| Nc1nnc(CC(=O)N/N=C/c2cc([N+](=O)[O-])cc(Br)c2O)s1 | 30% (active) |
| O=C(O)/C=C\c1cn(-c2ccccc2)nc1-c1cc2ccccc2o1 | 48.1% (active) |
| O=C(NNc1cc(N2CCOCC2)nc(N2CCOCC2)n1)c1ccc([N+](=O)[O-])cc1 | 1.6% |
| CCCCNC(=O)Oc1c(Br)cc2sc(=O)oc2c1Br | 7.5% |
| CCN(CC(=O)c1c(N)n(C)c(=O)n(C)c1=O)c1cccc2ccccc12 | 11.8% |
| O=C(CN1C(=O)S/C(=C\c2ccccc2)C1=O)NNC(=O)c1ccccc1O | 2.55% |
| COCCN(CCOC)c1nc(N)c2c(N)nc3c(c2c1C#N)CC(=O)N3Cc1ccc(Cl)cc1 | 27.9% |
| Oc1ccc(N=Cc2c(O)ccc3ccccc23)cc1 | 10.2% |
| COc1ccc(-n2c(CNc3ccc(C)cc3)nnc2SCC(=O)Nc2nc(-c3ccccc3)cs2)cc1 | -1.4% |
| O=C(N/N=C/c1ccccc1)c1ccc(CN2C(=O)c3cccc4cccc2c34)cc1 | 38.8% (active) |
| CC1=C(C#N)C(=O)NC(=O)/C1=C/c1ccc(-c2ccc(S(N)(=O)=O)cc2)o1 | 19.2% |
| COc1ccc(OC)c(/C=C2\S/C(=N/NC(=O)c3ccc4ccccc4c3)NC2=O)c1 | 8.75% |
| S=C(Nc1ccc2nsnc2c1)N1CCCCCC1 | 6.8% |
| Cn1c2ccccc2c2cnn(CC(=O)Nc3ccc(Cl)cc3)c(=O)c21 | 15.8% |
| Nc1ccc2nn(-c3cccc4ccccc34)nc2c1 | 64.5% (active) |

| Compound | inhibition |
| --- | --- |
| CN1CCCc2cc3c(C(F)(F)F)cc(=O)oc3nc21 | 57.5% (active) |
| COc1ccc(C(=O)Nc2ccc(-c3nnn(CC(=O)N4CCN(C(=O)c5ccco5)CC4)n3)cc2)cc1 | 25.6% |
| COc1ccccc1NC(=O)CSc1ccc2nnc(-c3ccccn3)n2n1 | -3.25% |
| Cc1cccn2cc(-c3ccc(S(=O)(=O)N4CCOCC4)cc3)nc12 | 40.8% (active) |
| COCCNC(=S)Nc1ccc2nsnc2c1 | -1.2% |
| NC(=O)CC(NC(=O)Cc1cccc2ccccc12)c1ccc(NCCc2ccccc2F)c([N+](=O)[O-])c1 (configuration not stated) | 0.5% |
| COc1ccc(/C=C(\C#N)C(=O)OCC(=O)NCc2ccccc2Cl)cc1 | 6.4% |
| C[C@@H]1CN=C2N(CCNC(=O)CCC3CCCCC3)[C@H](Cc3ccc(O)cc3)CN21 | 1.3% |
| COc1ccc(-c2nc3ccncc3[nH]2)cc1OC | 46.5% (active) |
| CCCCCCCn1c(NC(=O)CC)nc2ccccc21 | 4.3% |
| Cc1ccc(C(=O)Nc2ccccc2C(=O)N2CCN(c3ccccc3)CC2)cc1 | -8.05% |
| S=c1[nH]nc(-c2ccncc2)n1/N=C/c1ccccc1Cl | -1.75% |
| O=C(NCc1ccccc1)c1ccc2nc(-c3ccco3)c(-c3ccco3)nc2c1 | 15.6% |
| C#CCOc1ccc(/C=C2/C(=O)N(c3cccc(C(=O)O)c3)N=C2C)cc1OC | -5.85% |
| O=Cc1cn(-c2ccccc2)nc1-c1cc2cc(O)ccc2oc1=O | 11.8% |
| Cc1cc(/C=N/n2c(COc3ccccc3C)nc3ccccc3c2=O)c(O)c([N+](=O)[O-])c1 | -15.5% |
| CCOC(=O)N1CCC(c2cc(=O)n(-c3ccccc3)[nH]2)CC1 | 2.2% |
| Cn1c(-c2ccc(C=O)s2)nc2ccccc21 | 49.1% (active) |
| CCC(=O)N1CCc2cc(S(=O)(=O)NC(C(=O)NCc3ccc(C)cc3)C(C)C)ccc21 (configuration not stated) | -2.25% |
| O=C1Nc2ccc([N+](=O)[O-])cc2C1=Nc1cccc(CO)c1 | 3.75% |
| COc1ccccc1NC(=O)c1sc2nc(-c3ccco3)ccc2c1N | 26.8% |
| O=C(Nc1nc(-c2ccccc2)cs1)c1ccccc1NS(=O)(=O)c1ccc(F)cc1 | 9.2% |
